Reference: PubChem BioAssay (NCATS)
A number with no mark means an inactive call. No rule for the calls is given here.

test system: HIV-1 nucleocapsid protein NCp7 (binding to TG oligonucleotide); experiment: HIV Nucleocapsid (AID 346); settings: HIV-1 NC / fluorescein-TGTGTGTG probe, fluorescence polarization;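 also: potency is for inhibitors that block NC binding and lower polarization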
Procedure, shortened: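 Fluorescence polarization readout: labelled TG4xF oligo (10 nM) with 100 nM nucleocapsid protein, high-salt (250mM NaCl) Hepes pH 7.5 buffer containing zinc and fresh reducing agents. Compounds added by pin tool; incubation 1 hr, room temperature.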
Potency is read from the fitted curve at half-maximal effect.

| Compound | Potency |
| --- | --- |
| N#Cc1cccc(-c2nc3cnc(N4CCOCC4)nc3n(C[C@H]3CCCO3)c2=O)c1 | > 20 µM |
| COC(=O)N1CCC[C@@]2(CCN(c3ncccn3)C2)C1 | > 20 µM |
| CN1CCN(c2cc(-c3ccoc3)ncn2)CC1 | > 20 µM |
| COc1ccccc1CN1CCCC2(CCN(C(C)=O)CC2)C1 | > 20 µM |
| CN1CCN(c2ncnc3ccc(-c4ccc(C(=O)N(C)C)cc4)cc23)CC1 | > 20 µM |
| CN(Cc1ccco1)c1ncncc1-c1cccc(C#N)c1 | > 20 µM |
| c1csc(CNc2ccnc(-c3ccoc3)n2)c1 | > 20 µM |
| COCCn1c(=O)c(-c2cccc(C#N)c2)nc2cnc(Oc3cccc(Cl)c3)nc21 | > 20 µM |
| O=c1c(-c2cccs2)nc2cnc(Oc3cccc(Cl)c3)nc2n1C[C@H]1CCCO1 | > 20 µM |
| FC(F)(F)c1ccccc1-c1nccc(N2CCNCC2)n1 | > 20 µM |
| CN1CCC2(CC1)CCN(C(=O)c1cccc(F)c1)CC2 | > 20 µM |
| COc1ccccc1CN1CCCC2(CCN(C(=O)c3ccncc3)CC2)C1 | > 20 µM |
| Cc1noc(C)c1-c1nccc(NCc2cccnc2)n1 | > 20 µM |
| O=c1c(-c2cc(F)cc(F)c2)nc2cnc(N3CCNCC3)nc2n1CCc1ccccc1 | > 20 µM |
| O=c1c(-c2cccc(F)c2)nc2cncnc2n1C1CC1 | > 20 µM |
| O=C(c1csnn1)N1CCC2(CCCN(C(c3ccccc3)c3ccccc3)C2)CC1 | > 20 µM |
| COc1ccc(Oc2ncc3nc(-c4ccc(F)cc4)c(=O)n(C)c3n2)cc1 | > 20 µM |
| Cc1noc(C)c1-c1ccc2ncnc(NCCN3CCOCC3)c2c1 | > 20 µM |
| COc1cccc(Cn2c(=O)c(-c3ccc(F)cc3)nc3cncnc32)c1 | > 20 µM |
| COc1ccccc1CN1CCC2(CC1)CCN(S(=O)(=O)c1ccccc1)CC2 | > 20 µM |

| Compound | Potency |
| --- | --- |
| COCCn1c(=O)c(CCc2ccccc2)nc2cnc(OC)nc21 | > 20 µM |
| O=S(=O)(c1ccccc1)N1CCC2(CC1)CN(c1ccccn1)C2 | > 20 µM |
| COc1ccccc1CNc1ncnc2ccc(-c3ccccc3CN(C)C)cc12 | > 20 µM |
| COc1ccccc1CCn1c(=O)c(-c2cc(F)cc(F)c2)nc2cncnc21 | > 20 µM |
| CN(Cc1ccco1)c1ncncc1-c1cccc(NS(C)(=O)=O)c1 | > 20 µM |
| COCC(=O)N1CCC2(CC1)CN(c1ccccc1)C2 | > 20 µM |
| O=S(=O)(c1ccccc1)N1CCC2(CCN(c3ccc(-c4ccccc4)cc3)CC2)CC1 | > 20 µM |
| COc1ccc(-c2nc3cnc(Nc4cccc(OC)c4)nc3n(C[C@H]3CCCO3)c2=O)cc1 | 14.4 µM |
| O=c1c(-c2ccc(Cl)cc2)nc2cnc(Nc3ccccc3)nc2n1C1CC1 | > 20 µM |
| CNc1nc(-c2cccc(C#N)c2)nc2ccccc12 | > 20 µM |
| COc1cccc(Cn2c(=O)c(-c3ccc(Cl)cc3)nc3cnc(OC)nc32)c1 | > 20 µM |
| O=C(Nc1ccccc1)N1CCCC2(CCNCC2)C1 | > 20 µM |
| Clc1ccccc1-c1nc(-n2ccnc2)c2ccccc2n1 | > 20 µM |
| COCCn1c(=O)c(C)nc2cnc(Nc3ccccc3)nc21 | > 20 µM |
| O=C(Nc1ccccc1)N1CCC2(CC1)CCN(S(=O)(=O)c1ccccc1)CC2 | > 20 µM |
| CC(C)NC(=O)N1CCC2(CC1)CCN(C(=O)c1cccc(F)c1)CC2 | > 20 µM |
| CN1CCN(c2ncc3nc(-c4cn(C)c5ccccc45)c(=O)n(CCC#N)c3n2)CC1 | > 20 µM |
| COc1ccc(CNc2ncncc2-c2ccccc2CN(C)C)c(OC)c1 | > 20 µM |
| c1nc(NCCN2CCOCC2)c2cc(-c3ccoc3)ccc2n1 | > 20 µM |
| N#CCCn1c(=O)c(-c2ccccc2)nc2cnc(Oc3cccc(Cl)c3)nc21 | > 20 µM |
